Assay results as given in ChEMBL document CHEMBL1157539, “Thousands of chemical starting points for antimalarial lead identification” (Nature, 2010).

Assays:
Type in all cases: functional
Plasmodium falciparum [1] = experiment: GSK_TCMDC: Inhibition of Plasmodium falciparum 3D7 in whole red blood cells, using parasite LDH activity as an index of growth. Test compounds present at 2uM
Plasmodium falciparum [2] = experiment: GSK_TCMDC: Inhibition of Plasmodium falciparum Dd2 in whole red blood cells, using parasite LDH activity as an index of growth. Test compounds present at 2uM
HepG2 = experiment: GSK_TCMDC: Percent inhibition of human HepG2 cell line. Test compounds present at 10uM.

Compound | Inhibition (Plasmodium falciparum [1]) | Inhibition (Plasmodium falciparum [2]) | Inhibition (HepG2)
Cc1cccc2nc(-c3cccc(-c4cccc(NC(=O)c5cccnc5Cl)c4)c3)[nH]c12 | 97% | 32% | 0%
COc1ccc(CNC2Cc3ccccc3C2)cc1-c1ccc(S(=O)(=O)NCCN2CCCC2)cc1.O=C(O)C(F)(F)F | 100% | 61% | 40%
Fc1cccc(Nc2nc(NCc3ccc(OCc4ccccc4)cc3)nc(Nc3cccc(F)c3)n2)c1 | 84% | 14% | 5%
CCCCCOc1ccc(C(O)C(CCC(CN2CCCCCC2)C(O)c2ccc(OCCCCC)cc2)CN2CCCCCC2)cc1.Cl (stereo unspecified) | 99% | 93% | 99%
NCC(NC(=O)c1ccc(-c2c[nH]c3ncccc23)s1)c1ccccc1.O=CO (stereo unspecified) | 95% | 87% | 52%
Oc1cc(-c2cccc(C(F)(F)F)c2)nc(Nc2ccc(Cl)c(Cl)c2)n1 | 97% | 97% | 57%
Cc1cc(N2CCCCC2)nc2ccc(NC(=O)c3cccc([N+](=O)[O-])c3)cc12 | 95% | 99% | 9%
Cc1ccc(Nc2nc3cc(Nc4ccnc(Nc5ccc(CS(C)(=O)=O)cc5)n4)ccc3o2)cc1 | 99% | 66% | 54%
COc1ccc(CNCc2ccccc2)cc1-c1ccc(OC)c(S(=O)(=O)NCCN2CCCC2)c1.O=C(O)C(F)(F)F | 100% | 55% | 14%
COc1ccc2nccc([C@@H](O)CN3CCC(NCc4cc5ccccc5s4)CC3)c2c1.O=C(O)C(=O)O | 97% | 53% | 8%
CCCCNC(=N)Nc1ccc(OCCCOc2ccc(NC(=N)NCCCC)cc2)cc1 | 96% | 97% | 15%
O=C1C(c2ccccc2)=C(Nc2cccc(OC(F)(F)C(F)F)c2)c2ccccc21 | 96% | 96% | 0%
Cl.c1ccc(COc2ccc(Nc3ncnc4cnc(-c5ccc(CN6CCCCC6)o5)cc34)cc2)cc1 | 90% | 13% | 0%
O=C(Nc1ccc(C(F)(F)F)cc1)c1cccc(S(=O)(=O)NCC2CCCN(CC3CCCCC3)C2)c1.O=C(O)C(F)(F)F (stereo unspecified) | 97% | 4% | 27%
CCCCCN1CCCC1CNS(=O)(=O)c1cccc(C(=O)Nc2cccc(C#N)c2)c1.O=C(O)C(F)(F)F (stereo unspecified) | 90% | 7% | 19%
CN1CCN(CCCN(Cc2csc(-c3ccc(CNCc4ccccc4)cc3)n2)S(=O)(=O)c2ccc(F)cc2)CC1.O=C(O)C(F)(F)F | 100% | 80% | 21%
N=C(NCc1ccccc1)Nc1nc(-c2ccc(OCCCn3ccnc3)cc2)cs1 | 100% | 55% | 10%
CN(Cc1cccc(F)c1)C1CCN(c2cc(NC(=O)c3ccc(F)cc3)ccn2)C1.O=C(O)C(F)(F)F (stereo unspecified) | 83% | 14% | 7%
Cc1cc(OCCCN2CCCCC2)ccc1NC(=O)COc1ccc(Cl)cc1C(=O)c1cc(Cl)cc(C#N)c1 | 93% | 16% | 28%
CC(C)CC(=O)N1CCNC[C@@H]1C(=O)NC1CC1.O=C(O)C(F)(F)F | 82% | 0% | 0%
CC1(C)NC(N)=NC(=N)N1OCc1cccc(Cl)c1Cl.Cl | 92% | 75% | 68%
COc1cccc(-c2cc(C(=O)Nc3cc(Oc4ccc(O)cc4)cc([N+](=O)[O-])c3)on2)c1 | 89% | 30% | 16%
Cn1c(N)c(C(=O)CSc2ncc(-c3ccc(F)cc3)n2Cc2ccccc2)c(=O)n(C)c1=O | 88% | 66% | 11%
O=C(/C=C/c1ccc(Cl)c(Cl)c1)NC1CCC(CN2CCC(c3nc4ccccc4n3CCCO)CC2)CC1 (stereo unspecified) | 99% | 28% | 28%
O=C(Nc1ccc(Oc2ccc(OC(F)(F)F)cc2)cc1)c1ccco1 | 90% | 71% | 5%
COc1ccc2ncc(F)c(CCN3CC[C@@H](CNCc4cc5c(cn4)OCS5)C3)c2n1.Cl | 98% | 29% | 3%
CC(C)(CNC(=O)C1CCN(CCOc2ccc(Cl)cc2)CC1)c1nc(-c2ccc(Cl)c(O)c2)c(-c2ccncc2)[nH]1.Cl | 100% | 5% | 40%
